What all share (experiment): DAPPL (digital affinity profiling via proximity ligation, sequencing); 10 mM Tris-HCl pH 7.5, 50 mM NaCl, 1 mM DTT, 4% glycerol, room temperature, 30 min; GST-TFs on glutathione beads, 16-mer random dsDNA library, 0.1% formaldehyde crosslink after washing; high values mean tight binding
Conditions in all cases: protein: recombinant; tags: N-terminal GST; dsDNA, one strand shown

The target of one test is T1, ELK1 (Homo sapiens, UniProt P19419 1-428).
T1 sequence: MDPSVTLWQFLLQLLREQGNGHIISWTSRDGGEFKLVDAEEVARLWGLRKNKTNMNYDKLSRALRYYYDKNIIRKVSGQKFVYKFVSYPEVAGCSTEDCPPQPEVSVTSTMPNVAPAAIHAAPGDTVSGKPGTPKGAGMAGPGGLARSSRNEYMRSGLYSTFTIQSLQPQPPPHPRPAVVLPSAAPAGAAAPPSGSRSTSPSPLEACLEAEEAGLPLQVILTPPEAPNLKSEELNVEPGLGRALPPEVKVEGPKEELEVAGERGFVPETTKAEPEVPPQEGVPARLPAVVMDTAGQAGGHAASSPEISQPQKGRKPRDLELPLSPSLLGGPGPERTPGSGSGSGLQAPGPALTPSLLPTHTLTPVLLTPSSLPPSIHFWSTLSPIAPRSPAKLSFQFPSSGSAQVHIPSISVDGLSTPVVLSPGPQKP
A digest of the protocol: (§1)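 GST fusions of human transcription factors were expressed in yeast and captured with glutathione beads. Once given DNA barcodes and pooled alongside a tag-only sample, they were incubated for 30 min at room temperature with 200 nmole of a random double-stranded 16-mer DNA library in Tris/NaCl/DTT/glycerol buffer, then washed, crosslinked (0.1% formaldehyde), proximity-ligated, PCR-amplified and sequenced on an Illumina NextSeq500. The binding signal of each hexamer is its read frequency for a factor divided by its frequency for the tag-only sample.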

The target in a further test is T2, GABPA (Homo sapiens, UniProt Q06546 1-454).
T2 sequence: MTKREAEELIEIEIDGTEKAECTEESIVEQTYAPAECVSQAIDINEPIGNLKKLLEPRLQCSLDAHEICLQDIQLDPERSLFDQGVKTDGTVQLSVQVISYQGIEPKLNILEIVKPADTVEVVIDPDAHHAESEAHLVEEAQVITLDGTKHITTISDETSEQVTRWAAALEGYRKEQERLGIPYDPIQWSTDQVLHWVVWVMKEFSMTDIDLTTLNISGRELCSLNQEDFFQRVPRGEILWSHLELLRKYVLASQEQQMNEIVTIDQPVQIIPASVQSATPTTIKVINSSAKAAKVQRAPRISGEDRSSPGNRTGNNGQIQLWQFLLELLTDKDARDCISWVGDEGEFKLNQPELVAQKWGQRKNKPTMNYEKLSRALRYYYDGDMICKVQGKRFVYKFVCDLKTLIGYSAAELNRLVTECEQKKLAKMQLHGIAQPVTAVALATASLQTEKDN
Summed up: as §1

For another test, the target named is T3, ERG (Homo sapiens, UniProt P11308 1-479).
T3 sequence: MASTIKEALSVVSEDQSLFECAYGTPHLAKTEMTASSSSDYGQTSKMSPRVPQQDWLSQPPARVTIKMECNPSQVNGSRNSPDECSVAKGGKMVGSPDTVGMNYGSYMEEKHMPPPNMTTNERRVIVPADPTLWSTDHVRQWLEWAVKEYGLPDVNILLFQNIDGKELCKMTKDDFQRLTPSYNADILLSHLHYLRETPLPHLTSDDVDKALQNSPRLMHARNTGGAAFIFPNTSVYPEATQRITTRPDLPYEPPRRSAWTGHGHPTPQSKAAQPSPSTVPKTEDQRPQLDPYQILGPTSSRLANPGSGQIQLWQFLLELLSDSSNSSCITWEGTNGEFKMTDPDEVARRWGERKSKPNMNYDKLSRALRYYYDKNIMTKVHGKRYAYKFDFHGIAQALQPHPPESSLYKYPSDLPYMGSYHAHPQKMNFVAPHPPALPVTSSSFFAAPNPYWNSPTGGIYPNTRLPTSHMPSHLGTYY
Summed up: as §1

The next test concerns the target ELF1 (Homo sapiens, UniProt P32519 1-619). Summed up: as §1
Another test deals with T4, EHF (Homo sapiens, UniProt Q9NZC4 1-300).
T4 sequence: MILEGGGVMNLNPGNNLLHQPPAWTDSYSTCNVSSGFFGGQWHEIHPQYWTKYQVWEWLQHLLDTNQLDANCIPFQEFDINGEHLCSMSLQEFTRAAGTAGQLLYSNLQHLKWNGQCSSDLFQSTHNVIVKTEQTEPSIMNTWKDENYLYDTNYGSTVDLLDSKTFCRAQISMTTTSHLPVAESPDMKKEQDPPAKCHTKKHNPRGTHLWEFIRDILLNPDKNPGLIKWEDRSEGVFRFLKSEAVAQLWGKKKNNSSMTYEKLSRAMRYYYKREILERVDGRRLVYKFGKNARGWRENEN
A digest of the protocol:
as §1

The target of another test is SPI1 (Homo sapiens, UniProt P17947 1-270). Summed up: as §1
For the next test, the target named is SPIB (Homo sapiens, UniProt Q01892 1-262). A digest of the protocol:
as §1

The next test deals with T5, FEV (Homo sapiens, UniProt Q99581 1-238).
T5 sequence: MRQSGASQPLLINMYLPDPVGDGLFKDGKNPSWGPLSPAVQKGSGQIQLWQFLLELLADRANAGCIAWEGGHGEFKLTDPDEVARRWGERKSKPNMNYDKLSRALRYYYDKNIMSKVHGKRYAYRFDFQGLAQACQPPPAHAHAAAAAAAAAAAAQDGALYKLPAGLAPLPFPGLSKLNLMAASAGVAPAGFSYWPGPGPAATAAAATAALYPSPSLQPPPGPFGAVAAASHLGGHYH
Summed up: as §1

For the next test, the target named is ETV5 (Homo sapiens, UniProt P41161 1-510). A digest of the protocol:
as §1

A further test addresses ELF4 (Homo sapiens, UniProt Q99607 1-663). A digest of the protocol: as §1
The target in the next test is T6, ELK4 (Homo sapiens, UniProt P28324-2 1-405).
T6 sequence: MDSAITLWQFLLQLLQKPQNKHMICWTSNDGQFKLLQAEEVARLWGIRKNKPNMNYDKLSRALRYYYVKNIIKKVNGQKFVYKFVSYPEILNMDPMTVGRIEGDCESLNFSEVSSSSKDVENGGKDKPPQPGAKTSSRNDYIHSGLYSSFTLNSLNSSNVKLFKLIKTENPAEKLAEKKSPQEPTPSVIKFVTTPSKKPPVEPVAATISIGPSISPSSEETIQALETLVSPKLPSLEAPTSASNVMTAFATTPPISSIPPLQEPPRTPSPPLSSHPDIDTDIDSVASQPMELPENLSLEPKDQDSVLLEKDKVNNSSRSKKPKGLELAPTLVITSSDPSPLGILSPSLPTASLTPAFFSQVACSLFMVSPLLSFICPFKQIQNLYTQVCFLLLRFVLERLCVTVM
Summed up: as §1

For the next test, the target named is T7, ETV2 (Homo sapiens, UniProt O00321 1-342).
T7 sequence: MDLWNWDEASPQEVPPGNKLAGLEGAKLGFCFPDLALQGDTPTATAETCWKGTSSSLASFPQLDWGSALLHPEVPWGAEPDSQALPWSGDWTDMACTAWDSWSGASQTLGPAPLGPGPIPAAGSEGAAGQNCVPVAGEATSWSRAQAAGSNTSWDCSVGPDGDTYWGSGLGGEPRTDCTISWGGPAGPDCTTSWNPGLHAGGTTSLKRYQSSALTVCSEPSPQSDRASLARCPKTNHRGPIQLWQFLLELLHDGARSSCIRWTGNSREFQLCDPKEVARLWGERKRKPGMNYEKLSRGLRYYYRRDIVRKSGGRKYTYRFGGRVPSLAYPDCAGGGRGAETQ
Summed up:
as §1

Another test concerns the target T8, ELF3 (Homo sapiens, UniProt P78545 1-371).
T8 sequence: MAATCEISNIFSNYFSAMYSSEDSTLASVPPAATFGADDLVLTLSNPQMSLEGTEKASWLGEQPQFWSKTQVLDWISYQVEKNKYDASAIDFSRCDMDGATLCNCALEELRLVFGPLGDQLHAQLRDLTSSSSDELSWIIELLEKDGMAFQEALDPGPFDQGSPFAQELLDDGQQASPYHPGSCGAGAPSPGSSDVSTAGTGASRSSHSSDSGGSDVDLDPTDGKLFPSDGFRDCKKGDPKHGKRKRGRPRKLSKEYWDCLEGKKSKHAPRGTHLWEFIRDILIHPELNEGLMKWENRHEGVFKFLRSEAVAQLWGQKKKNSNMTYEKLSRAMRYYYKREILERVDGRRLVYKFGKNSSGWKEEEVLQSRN
A digest of the protocol:
as §1

In the next test the target is ETV1 (Homo sapiens, UniProt P50549 1-477). A digest of the protocol: as §1
Sequence of ETV1 (P50549 whole entry): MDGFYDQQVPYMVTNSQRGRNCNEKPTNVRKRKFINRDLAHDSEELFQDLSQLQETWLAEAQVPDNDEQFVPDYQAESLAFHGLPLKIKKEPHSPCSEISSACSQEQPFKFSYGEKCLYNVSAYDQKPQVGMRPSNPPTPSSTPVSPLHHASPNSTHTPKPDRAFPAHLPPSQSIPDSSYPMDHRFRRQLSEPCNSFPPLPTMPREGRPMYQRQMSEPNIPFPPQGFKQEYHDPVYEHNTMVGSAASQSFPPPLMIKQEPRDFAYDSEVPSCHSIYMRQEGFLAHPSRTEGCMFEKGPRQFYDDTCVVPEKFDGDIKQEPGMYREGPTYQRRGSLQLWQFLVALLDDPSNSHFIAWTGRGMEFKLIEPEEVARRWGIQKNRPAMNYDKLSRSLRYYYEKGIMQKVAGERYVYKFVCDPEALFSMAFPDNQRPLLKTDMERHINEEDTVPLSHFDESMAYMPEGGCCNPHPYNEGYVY
In the next test the target is T9, ERF (Homo sapiens, UniProt P50548 1-548).
T9 sequence: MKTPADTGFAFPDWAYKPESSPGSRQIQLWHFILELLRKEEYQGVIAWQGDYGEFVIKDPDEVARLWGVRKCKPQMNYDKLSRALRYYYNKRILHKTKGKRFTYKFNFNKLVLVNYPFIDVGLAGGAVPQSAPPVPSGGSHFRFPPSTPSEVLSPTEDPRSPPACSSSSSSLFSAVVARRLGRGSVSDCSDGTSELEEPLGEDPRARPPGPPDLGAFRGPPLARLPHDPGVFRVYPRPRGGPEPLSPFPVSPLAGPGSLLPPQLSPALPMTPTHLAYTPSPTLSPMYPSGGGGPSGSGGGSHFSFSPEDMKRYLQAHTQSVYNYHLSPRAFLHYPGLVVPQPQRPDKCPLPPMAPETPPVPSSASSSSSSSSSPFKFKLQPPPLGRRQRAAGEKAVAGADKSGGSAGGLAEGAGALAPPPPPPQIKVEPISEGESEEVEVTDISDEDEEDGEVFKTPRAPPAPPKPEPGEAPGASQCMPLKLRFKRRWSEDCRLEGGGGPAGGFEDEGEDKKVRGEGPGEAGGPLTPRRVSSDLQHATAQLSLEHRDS
A digest of the protocol: as §1

In another test the target is T10, ETV3L (Homo sapiens, UniProt Q6ZN32 1-361).
T10 sequence: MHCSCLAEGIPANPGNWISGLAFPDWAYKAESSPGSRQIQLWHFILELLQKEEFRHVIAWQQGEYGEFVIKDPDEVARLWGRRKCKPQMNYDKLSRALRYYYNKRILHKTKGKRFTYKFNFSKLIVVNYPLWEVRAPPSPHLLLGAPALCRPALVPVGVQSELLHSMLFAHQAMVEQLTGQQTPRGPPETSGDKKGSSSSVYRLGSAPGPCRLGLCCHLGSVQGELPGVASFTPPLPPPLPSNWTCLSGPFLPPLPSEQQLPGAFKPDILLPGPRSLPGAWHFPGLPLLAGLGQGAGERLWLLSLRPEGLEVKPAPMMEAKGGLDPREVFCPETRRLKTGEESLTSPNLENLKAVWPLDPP
Summed up: as §1

The target in the next test is T11, ETS2 (Homo sapiens, UniProt P15036 1-469).
T11 sequence: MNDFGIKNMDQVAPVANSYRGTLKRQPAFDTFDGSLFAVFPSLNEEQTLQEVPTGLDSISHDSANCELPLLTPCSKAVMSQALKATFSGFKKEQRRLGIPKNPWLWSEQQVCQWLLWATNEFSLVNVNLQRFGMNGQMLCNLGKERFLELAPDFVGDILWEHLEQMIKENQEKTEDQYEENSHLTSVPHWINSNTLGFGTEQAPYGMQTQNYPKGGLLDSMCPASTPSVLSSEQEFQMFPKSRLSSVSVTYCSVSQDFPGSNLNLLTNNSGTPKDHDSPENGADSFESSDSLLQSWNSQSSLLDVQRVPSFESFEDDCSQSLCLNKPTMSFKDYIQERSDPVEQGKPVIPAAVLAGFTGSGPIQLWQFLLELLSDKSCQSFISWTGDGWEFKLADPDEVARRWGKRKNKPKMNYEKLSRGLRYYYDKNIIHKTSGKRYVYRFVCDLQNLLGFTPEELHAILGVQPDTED
Summed up: as §1

A further test concerns the target T12, ETV7 (Homo sapiens, UniProt Q9Y603 1-341).
T12 sequence: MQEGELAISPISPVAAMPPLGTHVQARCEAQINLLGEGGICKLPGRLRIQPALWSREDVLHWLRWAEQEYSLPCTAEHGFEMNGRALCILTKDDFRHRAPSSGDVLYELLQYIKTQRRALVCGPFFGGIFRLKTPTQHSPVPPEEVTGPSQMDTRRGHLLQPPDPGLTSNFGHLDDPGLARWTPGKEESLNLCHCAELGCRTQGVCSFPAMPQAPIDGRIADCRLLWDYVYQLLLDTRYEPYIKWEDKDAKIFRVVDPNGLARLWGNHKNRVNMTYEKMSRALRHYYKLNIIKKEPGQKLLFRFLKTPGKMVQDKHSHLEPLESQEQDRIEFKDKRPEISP
A digest of the protocol:
as §1

The target of the next test is T13, ETV3 (Homo sapiens, UniProt P41162-2 1-143).
T13 sequence: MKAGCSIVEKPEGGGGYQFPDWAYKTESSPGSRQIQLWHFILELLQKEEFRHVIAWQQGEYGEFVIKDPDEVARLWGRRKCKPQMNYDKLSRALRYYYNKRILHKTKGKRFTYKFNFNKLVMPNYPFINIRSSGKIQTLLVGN
A digest of the protocol: as §1

Sequence of ETV5 (P41161 whole entry): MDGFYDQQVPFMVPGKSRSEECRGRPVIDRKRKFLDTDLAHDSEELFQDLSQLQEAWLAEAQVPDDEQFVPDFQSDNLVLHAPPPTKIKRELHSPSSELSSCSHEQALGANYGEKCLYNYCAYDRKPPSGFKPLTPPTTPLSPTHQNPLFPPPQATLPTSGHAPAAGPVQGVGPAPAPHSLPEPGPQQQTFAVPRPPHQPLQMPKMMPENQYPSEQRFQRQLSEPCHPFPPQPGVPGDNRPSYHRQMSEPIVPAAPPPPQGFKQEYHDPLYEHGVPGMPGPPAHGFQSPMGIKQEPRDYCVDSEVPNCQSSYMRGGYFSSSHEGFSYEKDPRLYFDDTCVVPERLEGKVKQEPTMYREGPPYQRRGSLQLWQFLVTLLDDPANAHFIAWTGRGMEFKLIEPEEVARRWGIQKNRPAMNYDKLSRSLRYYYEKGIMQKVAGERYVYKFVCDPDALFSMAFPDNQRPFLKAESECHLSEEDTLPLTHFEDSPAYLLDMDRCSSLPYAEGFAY
Sequence of ELF4 (Q99607 whole entry): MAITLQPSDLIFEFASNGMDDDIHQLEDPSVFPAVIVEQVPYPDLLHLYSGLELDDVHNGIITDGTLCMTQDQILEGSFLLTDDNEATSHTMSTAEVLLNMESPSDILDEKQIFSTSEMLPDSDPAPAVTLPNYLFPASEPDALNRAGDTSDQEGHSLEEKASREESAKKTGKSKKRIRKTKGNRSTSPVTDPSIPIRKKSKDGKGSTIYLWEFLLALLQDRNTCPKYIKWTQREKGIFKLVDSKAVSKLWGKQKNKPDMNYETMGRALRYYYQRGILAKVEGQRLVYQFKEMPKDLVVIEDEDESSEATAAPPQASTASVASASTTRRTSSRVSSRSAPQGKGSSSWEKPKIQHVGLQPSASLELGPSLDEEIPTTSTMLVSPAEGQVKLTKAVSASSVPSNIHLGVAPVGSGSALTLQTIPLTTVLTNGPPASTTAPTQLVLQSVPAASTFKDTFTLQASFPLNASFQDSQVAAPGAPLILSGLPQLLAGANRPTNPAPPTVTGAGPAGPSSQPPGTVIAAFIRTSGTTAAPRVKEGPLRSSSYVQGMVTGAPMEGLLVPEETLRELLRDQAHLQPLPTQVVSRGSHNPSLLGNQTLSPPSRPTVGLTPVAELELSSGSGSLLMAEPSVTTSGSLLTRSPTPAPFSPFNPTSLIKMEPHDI
Sequence of ELF1 (P32519 whole entry): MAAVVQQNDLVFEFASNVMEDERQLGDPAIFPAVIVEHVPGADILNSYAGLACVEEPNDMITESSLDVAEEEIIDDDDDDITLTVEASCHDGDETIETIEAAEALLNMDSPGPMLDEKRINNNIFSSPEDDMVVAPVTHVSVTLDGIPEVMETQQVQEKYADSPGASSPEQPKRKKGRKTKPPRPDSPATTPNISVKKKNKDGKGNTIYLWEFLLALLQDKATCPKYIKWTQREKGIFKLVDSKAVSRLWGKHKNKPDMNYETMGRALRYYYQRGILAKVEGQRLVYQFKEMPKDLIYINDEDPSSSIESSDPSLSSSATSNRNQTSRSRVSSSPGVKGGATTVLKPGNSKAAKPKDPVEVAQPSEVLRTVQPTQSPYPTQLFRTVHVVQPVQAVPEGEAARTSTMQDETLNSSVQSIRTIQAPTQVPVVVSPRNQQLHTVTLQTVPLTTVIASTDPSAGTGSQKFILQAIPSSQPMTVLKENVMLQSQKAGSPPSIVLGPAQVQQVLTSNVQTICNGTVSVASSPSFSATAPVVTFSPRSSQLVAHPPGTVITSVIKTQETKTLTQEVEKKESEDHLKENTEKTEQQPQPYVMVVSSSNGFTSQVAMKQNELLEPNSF
Sequence of SPIB (Q01892 whole entry): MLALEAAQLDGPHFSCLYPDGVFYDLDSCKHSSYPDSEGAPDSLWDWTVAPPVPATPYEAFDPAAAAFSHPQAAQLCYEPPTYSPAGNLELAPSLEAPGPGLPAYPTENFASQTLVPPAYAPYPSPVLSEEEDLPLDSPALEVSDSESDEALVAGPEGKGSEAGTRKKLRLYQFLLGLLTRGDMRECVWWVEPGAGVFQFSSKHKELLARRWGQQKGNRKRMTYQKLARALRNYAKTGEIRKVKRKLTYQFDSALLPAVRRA

Take CGATGC: the binding signal with ELK1 was 1.1 fold enrichment (6-mer frequency, TF over GST control); in the test with GABPA it was 1.19 fold enrichment (6-mer frequency, TF over GST control); with ERG it was 1.08 fold enrichment (6-mer frequency, TF over GST control); with ELF1 it was 1.02 fold enrichment (6-mer frequency, TF over GST control); with EHF, 1.09 fold enrichment (6-mer frequency, TF over GST control); with SPI1, 1.12 fold enrichment (6-mer frequency, TF over GST control). For the same sequence, the binding signal in the test with SPIB was 1.06 fold enrichment (6-mer frequency, TF over GST control); in the test with FEV, 1.07 fold enrichment (6-mer frequency, TF over GST control); in the test with ETV5 it was 1.11 fold enrichment (6-mer frequency, TF over GST control); with ELF4 it was 1.19 fold enrichment (6-mer frequency, TF over GST control); in the test with ELK4, 1.07 fold enrichment (6-mer frequency, TF over GST control); in the test with ETV2 it was 1.15 fold enrichment (6-mer frequency, TF over GST control). For the same sequence, the binding signal was 1.2 fold enrichment (6-mer frequency, TF over GST control) with ELF3; 1.03 fold enrichment (6-mer frequency, TF over GST control) with ETV1; 1.07 fold enrichment (6-mer frequency, TF over GST control) with ERF; 1.18 fold enrichment (6-mer frequency, TF over GST control) in the test with ETV3L; 1.06 fold enrichment (6-mer frequency, TF over GST control) with ETS2; 1.04 fold enrichment (6-mer frequency, TF over GST control) with ETV7. For the same sequence, the binding signal in the test with ETV3 was 1.17 fold enrichment (6-mer frequency, TF over GST control).

The values above are taken from paper PMC7862700, “An all-to-all approach to the identification of sequence-specific readers for epigenetic DNA modifications on cytosine”.
